# Assay results as given in PubChem BioAssay (NCATS).
# Where “and” joins values, the source holds several entries; their conditions need not be identical. Equal values may be shown once. Results filed as inconclusive are left out. A call without a number means that no potency is given here. Unmarked numbers belong to inactive results. Calls of active or inactive are those of the source. The call rests on the fitted dose curve; in most records, active means well fitted curve in the direction sought with a large enough effect; inconclusive means small, poorly fitted or top-dose-only effect, or another doubt; inactive means no such curve, though single readings can be large; an effect the other way counts as inactive or inconclusive. Where a SMILES comes first, the peptide text is derived from it. The star is where a group is joined. AFC = O=c1cc(C(F)(F)F)c2ccc(N*)cc2o1
# Columns and labels:
# [1] = biological target: N-terminal Xaa-Pro-Lys N-methyltransferase 1 (Homo sapiens) (UniProt Q9BV86); assay: Confirmatory qHTS for Inhibitors of N-terminal methyltransferase 1 (NTMT1): MTaseGlo Assay (AID 1645874);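 further: luminescence from SAH made as NTMT1 methylates SPKRIA peptide using SAM; series mostly up to about 100 µM; nearly all actives have a fitted effect of over 65% in size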
# How it was run: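 Compounds are incubated with 125 nM NTMT1 and 100 uM SAM for 15 min before the SPKRIA peptide (1 uM) starts a 30 min room-temperature methylation. SAH is measured by coupled luciferase luminescence and curves fitted to a Hill equation.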
# [2] = biological target: Rap guanine nucleotide exchange factor 3 (Homo sapiens) (UniProt O95398); assay: Confirmatory qHTS for antagonist of cAMP-regulated guanine nucleotide exchange factor 3 (EPAC1) (AID 1645880); details: EPAC1 Rap1B-BODIPY-GDP exchange, fluorescence; further: potency means the concentration at half of the fitted maximal effect; nearly all actives have a fitted effect of over 55% in size
# How it was run: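 Nucleotide exchange uses 100 nM EPAC1, 250 nM RAP1B-BODIPY-GDP and 50 uM GDP, with compounds in a concentration-titration series. After 5 min at room temperature, fluorescence (480 nm ex/540 nm em) is read every 5 min for 30 min. Data are normalized to control ATA and DMSO.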
# [3] = biological target: Rap guanine nucleotide exchange factor 3 (Homo sapiens) (UniProt O95398); assay: Confirmatory qHTS for agonist of cAMP-regulated guanine nucleotide exchange factor 3 (EPAC1) (AID 1645881);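 further: EPAC1 catalysed release of BODIPY-GDP from Rap1B seen as fluorescence loss; nearly all actives have a fitted effect of over 75% in size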
# [4] = Primary qHTS for inhibitors of nuclear receptor binding SET domain protein 2 (NSD2) in an isogenic RCH-ACV NSD2 p.E1099K mutant (9B) (AID 1645876); further: nearly all actives have a fitted effect of over 70% in size; further: potency means the concentration at half of the fitted maximal effect
# [5] = Primary qHTS for inhibitors of nuclear receptor binding SET domain protein 2 (NSD2) in an RCH-ACV wild type WT cells (2C) (AID 1645877); further: nearly all actives have a fitted effect of over 70% in size; further: potency means the concentration at half of the fitted maximal effect
# Chain of Rap guanine nucleotide exchange factor 3 (Homo sapiens) (O95398 whole entry, looked up, the tested form may be a part): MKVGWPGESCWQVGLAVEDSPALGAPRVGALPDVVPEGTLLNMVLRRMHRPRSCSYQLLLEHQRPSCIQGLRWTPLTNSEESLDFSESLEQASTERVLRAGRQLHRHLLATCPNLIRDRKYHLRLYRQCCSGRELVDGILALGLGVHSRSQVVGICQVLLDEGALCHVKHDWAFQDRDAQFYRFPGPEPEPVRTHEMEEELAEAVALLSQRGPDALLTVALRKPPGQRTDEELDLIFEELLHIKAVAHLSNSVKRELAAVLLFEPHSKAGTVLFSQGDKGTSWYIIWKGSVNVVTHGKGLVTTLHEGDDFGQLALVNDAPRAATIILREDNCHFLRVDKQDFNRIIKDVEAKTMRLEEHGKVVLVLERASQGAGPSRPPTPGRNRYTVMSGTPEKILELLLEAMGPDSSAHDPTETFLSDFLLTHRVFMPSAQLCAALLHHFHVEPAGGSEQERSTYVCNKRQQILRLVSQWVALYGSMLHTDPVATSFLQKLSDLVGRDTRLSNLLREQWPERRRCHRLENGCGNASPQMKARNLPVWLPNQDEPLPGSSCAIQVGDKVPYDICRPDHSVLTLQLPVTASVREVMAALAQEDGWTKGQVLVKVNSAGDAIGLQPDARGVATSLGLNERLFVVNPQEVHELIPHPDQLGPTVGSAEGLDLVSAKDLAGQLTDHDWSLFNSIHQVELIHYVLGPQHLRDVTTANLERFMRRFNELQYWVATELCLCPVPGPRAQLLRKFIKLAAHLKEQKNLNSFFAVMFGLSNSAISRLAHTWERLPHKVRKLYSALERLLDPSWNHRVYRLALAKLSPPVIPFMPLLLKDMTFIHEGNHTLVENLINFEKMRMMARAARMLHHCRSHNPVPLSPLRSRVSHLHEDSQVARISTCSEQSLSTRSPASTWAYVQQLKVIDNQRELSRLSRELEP
# Chain of N-terminal Xaa-Pro-Lys N-methyltransferase 1 (Homo sapiens) (Q9BV86 whole entry, looked up): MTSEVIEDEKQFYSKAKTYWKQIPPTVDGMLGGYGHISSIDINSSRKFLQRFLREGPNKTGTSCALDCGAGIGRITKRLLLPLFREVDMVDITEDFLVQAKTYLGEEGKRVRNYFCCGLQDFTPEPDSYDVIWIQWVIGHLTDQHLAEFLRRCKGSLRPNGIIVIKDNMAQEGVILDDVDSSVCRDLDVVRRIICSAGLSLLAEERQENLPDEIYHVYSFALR
smiles,measurement,setting,value
CC(=O)N[C@@H](CC(C)C)C(=O)N[C@@H](CCC(=O)O)C(=O)N[C@@H](CCC(=O)O)C(=O)N[C@@H](CC(=O)O)C(=O)Nc1ccc2c(C(F)(F)F)cc(=O)oc2c1 (Ac-LEED-{AFC}),Potency,[1],inactive
CC(C)(O)c1ccc2c(c1)C(=O)CC1[C@](C)(CO)CCC[C@]21C (stereo not given in full),Potency,[1],inactive
CCCCC(CC)COC(=O)CC(C(=O)OCC(CC)CCCC)S(=O)(=O)O (stereo not given),Potency,[2],35.2 µM (active) and 9.93 µM (active)
same,outcome,[3],inactive
CC(C)[C@H]1CCC(CO)=C[C@@H]1/C=C(\CO)C(=O)O,Potency,[4],inactive
same,Potency,[5],inactive
C[C@@H]1CC[C@]2(C(=O)O)CC[C@]3(C)C(=CCC4[C@]5(C)C(CC[C@]43C)C(C)(C)[C@@H](O)[C@H](O)[C@@H]5O)C2[C@]1(C)O (stereo not given in full),Potency,[4],inactive
same,Potency,[5],inactive
CC1CCC2C(C(=O)O)=CC3CC(C)(C)CC132 (stereo not given),Potency,[4],inactive
same,Potency,[5],inactive
COc1c(C(CC(C)C)OC(C)=O)ccc(Oc2c(O)cc(C)cc2/C=C/C(C)=O)c1C(=O)O (stereo not given),Potency,[4],inactive
O=C(O)c1cc(O)c2cccc(O)c2c1O[C@@H]1O[C@H](CO)[C@@H](O)[C@H](O)[C@H]1O,Potency,[4],inactive
CC(C#N)C(C)O[C@@H]1O[C@H](CO)[C@@H](O)[C@H](O)[C@H]1O (stereo not given in full),Potency,[4],inactive
same,Potency,[5],inactive
C[C@@H]1CCC2C(C)(C)[C@H](O)CC[C@]2(C)[C@@]12Cc1c(O)cc3c(c1O2)CN(CCO)C3=O (stereo not given in full),Potency,[4],inactive
same,Potency,[5],inactive
COC(=O)C1=CO[C@@H](O[C@@H]2O[C@H](CO[C@@H]3O[C@H](COC(=O)/C=C/c4ccc(O)cc4)[C@@H](O)[C@H](O)[C@H]3O)[C@@H](O)[C@H](O)[C@H]2O)[C@@H]2C(CO)=CC[C@H]12,Potency,[4],inactive
same,Potency,[5],inactive
CC(=O)O[C@@]1(C)C[C@@H](O)[C@]2(O)C=CO[C@@H](O[C@@H]3O[C@H](CO)[C@@H](O)[C@H](O)[C@H]3O)[C@@H]21,Potency,[4],inactive
same,Potency,[5],inactive
CC(=O)OC[C@]1(O)[C@H]2[C@H](OC(=O)CC(C)C)OC=C(CO[C@@H]3O[C@H](CO)[C@@H](O)[C@H](O)[C@H]3O)[C@H]2C[C@@H]1O,Potency,[4],inactive
CC(C)=CCCC1(C)Oc2cc3c(c4c2C2C(O4)C(C)(O)CCC21)CN(C(CCC(=O)O)C(=O)O)C3=O (stereo not given),Potency,[4],inactive
same,Potency,[5],inactive
CC1CCC2(C)C(CC(O)C(O)C23CO3)C1(C)CCC1=CC(=O)OC1O (stereo not given),Potency,[4],inactive
COc1cc(C2Oc3c(O)cc(CCCO)cc3C2CO)ccc1O[C@H]1O[C@H](C)[C@@H](O)[C@H](O)[C@@H]1O (stereo not given in full),Potency,[4],inactive
same,Potency,[5],inactive
CC1(C)O[C@@]2(C)CC[C@@H]1C[C@@H]2OC1OC(CO)C(O)C(O)C1O (stereo not given in full),Potency,[4],inactive
same,Potency,[5],inactive
CCOC(=O)[C@H]1O[C@@H]1C(=O)N[C@@H](CC(C)C)C(=O)NCCC(C)C,Potency,[4],inactive
same,Potency,[5],inactive
C=C1C(=O)O[C@H]2[C@H]1[C@@H](OC(=O)C(C)CO)C[C@@]1(C)[C@H](O)CCC(=O)[C@H]21 (stereo not given in full),Potency,[4],inactive
same,Potency,[5],inactive
C[C@@H]1O[C@@H](OC[C@H]2O[C@@H](OCCc3ccccc3)[C@H](O)[C@@H](O)[C@@H]2O)[C@H](O)[C@H](O)[C@H]1O,Potency,[4],inactive
same,Potency,[5],inactive
COC1CCCC/C(C)=C/C2C=C(C)C(C)C3C(CC(C)C)NC(=O)C23C(=O)C1 (stereo not given),Potency,[4],inactive
same,Potency,[5],inactive
C/C=C/C1=CC2=CC(=O)C(C)(O)C(OC(=O)c3c(C)cc(O)cc3O)C2CO1 (stereo not given),Potency,[4],inactive
C=C(C)C(C)C1OC23CC4(CO2)C(CCC2C5(C)CCC(OC6OCC(O)C(OC7OC(CO)C(O)C(OC8OCC(O)C(O)C8O)C7O)C6OC6OC(CO)C(O)C6O)C(C)(C)C5CCC24C)C3C(C)(O)C1OC(C)=O (stereo not given),"activity change, negative = viability loss",[4],-26.7% [at 9.23 µM]
COC(=O)C1C(c2ccc(O)cc2)C(C(=O)OC)C1c1ccc(O)cc1 (stereo not given),Potency,[4],inactive
same,Potency,[5],inactive
O=C(OCC12OC1C=CC(OC(=O)c1ccccc1)C2O)c1ccccc1 (stereo not given),Potency,[4],inactive
C/C(=C\CCC(C(=O)O)C1CCC2(C)C3=C(CCC12C)C1(C)CCC(=O)C(C)(C)C1CC3)C(=O)O (stereo not given),Potency,[4],inactive
C=C[C@](C)(CC/C=C(\C)C(=O)O)O[C@@H]1OC[C@H](O)[C@H](O)[C@H]1O,Potency,[4],inactive
same,Potency,[5],inactive
CCCC1=CC2=C(CO1)C(=O)C(C)(OC(=O)c1c(C)cc(OC)cc1O)C(O)C2 (stereo not given),Potency,[4],inactive
Nc1ccn([C@@H]2C(F)=C(CO)[C@@H](O)[C@H]2O)c(=O)n1,Potency,[4],372 nM (active)
same,Potency,[5],332 nM (active)
CC(=O)C1CCC2(C)C3=C(CCC12C)C1(C)CCC(=O)C(C)(C)C1CC3 (stereo not given),Potency,[4],inactive
COc1cc(C)c(C(=O)O[C@H]2[C@@H](O)[C@H](n3ccc(=O)[nH]c3=O)O[C@@H]2CO)c(OC)c1,Potency,[4],inactive
same,Potency,[5],inactive
C[C@@H]1O[C@@H](O[C@H]2[C@H](OC(=O)C34CCC(C)(C)CC3C3=CCC5C6(C)CC(O)C(O[C@@H]7O[C@H](CO)[C@@H](O)[C@H](O)[C@H]7O)C(C)(C(=O)O)C6CCC5(C)C3(CO)CC4)O[C@H](C)[C@H](O)[C@@H]2O)[C@H](O)[C@H](O)[C@H]1O[C@@H]1OC[C@@H](O)[C@H](O)[C@H]1O (stereo not given in full),"activity change, negative = viability loss",[4],3.3% [at 9.23 µM]
same,outcome,[5],inactive [at 9.23 µM]
CC1(C)C(O)CCC2(C)C1C(O)C=C1COC(=O)C12O (stereo not given),Potency,[4],inactive
same,Potency,[5],inactive
COc1cc(/C=C/C(=O)O[C@H]2[C@H](OC(=O)/C=C/c3cc(OC)c(O)c(OC)c3)O[C@H](CO[C@@H]3O[C@H](CO)[C@@H](O)[C@H](O)[C@H]3O)[C@@H](O)[C@@H]2O)ccc1O,Potency,[4],inactive
same,Potency,[5],inactive
CN1C(=O)c2ccccc2NC(=O)[C@]12O[C@@H]2c1cccc(O)c1,Potency,[4],inactive
same,Potency,[5],inactive
CC(=O)Oc1cc2c(s1)CCN([C@H](C(=O)C1CC1)c1ccccc1F)C2,Potency,[4],inactive
same,Potency,[5],inactive
